Outcome and AC50 data for 23 molecules are collected here from PubChem BioAssay (EPA / NIEHS).

Calls of active or inactive are those of the source. How the source made its calls: active means hit-call score of the fitted dose curve at least 0.9, where 1 is the maximum; inactive means score below 0.9.

Transcription factor Sp1 (Homo sapiens), sequence (P08047 whole entry, looked up): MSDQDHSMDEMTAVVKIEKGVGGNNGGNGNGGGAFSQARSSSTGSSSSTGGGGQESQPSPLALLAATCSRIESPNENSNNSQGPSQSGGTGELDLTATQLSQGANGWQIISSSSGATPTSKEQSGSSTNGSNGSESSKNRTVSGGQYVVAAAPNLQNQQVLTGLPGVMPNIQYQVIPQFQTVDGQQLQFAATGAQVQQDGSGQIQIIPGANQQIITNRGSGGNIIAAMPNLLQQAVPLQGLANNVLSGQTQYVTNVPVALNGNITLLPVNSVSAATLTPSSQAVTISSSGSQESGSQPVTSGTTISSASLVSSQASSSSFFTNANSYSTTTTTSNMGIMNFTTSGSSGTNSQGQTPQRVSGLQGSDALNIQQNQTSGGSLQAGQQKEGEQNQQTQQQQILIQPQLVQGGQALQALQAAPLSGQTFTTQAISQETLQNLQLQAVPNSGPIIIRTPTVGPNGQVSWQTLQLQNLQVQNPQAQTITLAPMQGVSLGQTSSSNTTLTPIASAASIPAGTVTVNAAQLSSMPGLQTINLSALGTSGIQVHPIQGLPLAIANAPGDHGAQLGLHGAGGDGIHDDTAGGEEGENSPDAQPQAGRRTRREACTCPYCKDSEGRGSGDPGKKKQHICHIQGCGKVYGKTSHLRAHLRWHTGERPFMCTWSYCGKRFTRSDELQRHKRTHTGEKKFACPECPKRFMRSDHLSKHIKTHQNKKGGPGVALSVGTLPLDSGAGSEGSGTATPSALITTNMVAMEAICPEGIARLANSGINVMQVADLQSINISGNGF

This assay concerns the target Transcription factor Sp1 (Homo sapiens) (UniProt P08047). In words: ATG_Sp1_CIS: Attagene CIS-FACTORIAL HepG2 Assay for human Specificity Protein 1 (Sp1) (AID 2282961). Particulars: HepG2 Sp1 cis-reporter transcription, actives raise or lower the signal. Put shortly: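 HepG2 cells transiently transfected with multiplexed cis-regulated reporter constructs, chemical exposure 24 h. Reporter mRNA quantified by RT-PCR with capillary electrophoresis; bidirectional fit relative to DMSO.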
Take `CC1=CC(=O)c2ccccc2C1=O`: the molecule was called inactive.
Take `CC(C)(C)C1CCCCC1O` (stereo not drawn): the result was inactive.
On the same count and under the same terms, to `CC(C)CCOCCC(C)C` belongs “inactive”; to `CCCCCCCCCCCCCC[n+]1ccccc1`, “inactive”; to `CCCCCCCC(OC)OC`, “inactive”.
With `O=CC(F)(F)C(F)(F)C(F)(F)C(F)F`, the result was inactive.
Regarding `CCCCCCCCCCCCCCC`, the molecule was called inactive.
Take `O=C1OC(=O)C(F)(F)C1(F)F`: the molecule was called inactive.
Same read-out and setting: to `COCN(COC)c1nc(N(COC)COC)nc(N(COC)COC)n1` belongs “inactive”; to `CC(=O)Nc1ccc(S(N)(=O)=O)cc1`, “inactive”.
For the molecule `CCCCCCCCCCCC(=O)NCCCN(C)C`, the outcome was inactive.
Still for that read-out and setting: in the case of `C=CC(C)(CCC=C(C)C)OC(C)=O` (stereo not drawn) it was “inactive”; in that of `O=C(OC(=O)C(F)(F)C(F)(F)F)C(F)(F)C(F)(F)F`, “inactive”.
The same measure, in the same setting: to `C[N+](C)(CCCNS(=O)(=O)CCC(F)(F)C(F)(F)C(F)(F)C(F)(F)C(F)(F)C(F)(F)F)CC(=O)[O-]` belongs “inactive”; to `CCOC(=O)CN[C@@H](C(=O)N1CC[C@H]1C(=O)NCc1ccc(/C(N)=N/O)cc1)C1CCCCC1`, “inactive”; to `CC(O)COc1ccccc1` (stereo not drawn), “inactive”.
Consider `CCC(C)c1ccccc1O` (stereo not drawn), for which the outcome was inactive.
With `C/C=C/C(=O)C1=C(C)CCCC1(C)C`, the half-maximal activity concentration (AC50) (in general, the midpoint of the concentration-response curve, whichever way the signal moves) was 35.4 µM (active).
Consider `O=C(NCc1ncc(C(F)(F)F)cc1Cl)c1c(Cl)cccc1Cl`, for which the call was inactive.
As to `CCCCCC(C)OC(=O)COc1ccc(Cl)c2cccnc12` (stereo not drawn), the result was inactive.
Same read-out and setting: to `O=S(=O)(O)C(F)(F)C(F)(F)C(F)(F)C(F)(F)C(F)(F)C(F)(F)C(F)(F)C(F)(F)C(F)(F)C(F)(F)F` belongs “inactive”; to `c1cc2cccc3c4cccc5cccc(c(c1)c23)c54`, “inactive”.
Still for that read-out and setting: in the case of `CCCCC(CC)C(=O)OCCOCCOCCOCCOC(=O)C(CC)CCCC` (stereo not drawn) it was “inactive”.
